This passage reports growth results from PubChem BioAssay (NCI).

This is part of a sample that, as a whole, favours compounds with a hit. Of some 83,000 tested, about 20% had one in any assay.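 Testing used 96-well plates and a 48-hour single-concentration exposure. Example: -40 means 40% of the starting cells died.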 A number with no mark means an inactive call. Calls of active or inactive are those of the source. Rule for the calls: active = growth percent below 10; inactive = the rest.

Test systems include NCI-H226 lung; NCI-H322M lung; HOP-62 NSCLC; NCI-H460 lung; HOP-92 NSCLC; NCI-H522 lung; A549/ATCC NSCLC; 786-0 renal; COLO 205 colon; DU-145 prostate; K-562 leukemia; MALME-3M melanoma; MDA-MB-231 breast; RXF 393 renal; SF-268 CNS; SF-295 CNS; SF-539 CNS; UACC-257 melanoma; M14 melanoma; NCI-H23 lung.
Holding throughout (experiment): NCI-60 one-dose screen, 48 h (100 = growth as untreated, 0 = no growth, -100 = all killed)
What all share (conditions): 10 µM unless noted

As to `C#CCOc1cc(N(CC)CC)ccc1C(C(=O)NC(C)(C)C)N(C(=O)C1CCc2cc(F)ccc2O1)c1cc(C)cc(C)c1` (stereo not drawn), the growth in the test on NCI-H226 lung is 33.3%; in the test with NCI-H322M lung it was 66.6%; in the test with HOP-62 NSCLC it was 52.4%; in the test on NCI-H460 lung, 30.4%; with HOP-92 NSCLC, 9.21% (active); with NCI-H522 lung, 19.6%. The growth in the test on A549/ATCC NSCLC was 36.1%; with 786-0 renal, 36.3%; in the test with COLO 205 colon it was 31.3%; in the test with DU-145 prostate it was 58.1%; in the test on K-562 leukemia, 16.4%; in the test with MALME-3M melanoma, 59.4%. Besides, the growth in the test on MDA-MB-231 breast is 46.7%; with RXF 393 renal, 42.9%; with SF-268 CNS, 38.2%; in the test on SF-295 CNS it was 33.5%; in the test with SF-539 CNS it was 53.5%; in the test on UACC-257 melanoma it was 42.5%. Further, in the test on M14 melanoma, the growth was 39.9%.
Take `Cn1cc(-c2cc(N)n3nc(-c4cn(C)c5ccccc45)cc3n2)c2cc(Br)ccc21`: the growth in the test on NCI-H226 lung was 2.38% (active); in the test with NCI-H322M lung it was 7.11% (active); in the test with HOP-62 NSCLC, -45.2% (active); in the test with NCI-H460 lung, -24.2% (active); in the test on HOP-92 NSCLC it was -59% (active); in the test with NCI-H522 lung it was -62.7% (active). For the same compound, the growth with A549/ATCC NSCLC is 4.06% (active); in the test with 786-0 renal, -85% (active); with COLO 205 colon, -79.1% (active); with DU-145 prostate, 27.7%; in the test with K-562 leukemia it was 0.853% (active); in the test on MALME-3M melanoma it was -72.9% (active). The growth was -41.2% (active) in the test on MDA-MB-231 breast; -70.1% (active) in the test on RXF 393 renal; -47.3% (active) in the test with SF-268 CNS; -53.4% (active) with SF-295 CNS; -72.3% (active) in the test on SF-539 CNS; -71% (active) in the test with UACC-257 melanoma. For the same compound, the growth in the test with M14 melanoma is -74.4% (active).
Turning to `CCOC(=O)C1=C(N)N(c2ccccc2)C2=C(C(=O)CC(C)(C)C2)C1c1ccc([N+](=O)[O-])cc1` (stereo not drawn), the growth is 88% in the test with NCI-H226 lung; 97.9% in the test on NCI-H322M lung; 99% in the test with HOP-62 NSCLC; 89.8% in the test with NCI-H460 lung; 106% with HOP-92 NSCLC; 79.2% with NCI-H522 lung. Moreover, the growth in the test with A549/ATCC NSCLC is 91.5%; in the test on 786-0 renal it was 93.7%; in the test on COLO 205 colon, 101%; in the test on DU-145 prostate it was 106%; with K-562 leukemia, 83.7%; in the test on MALME-3M melanoma, 120%. Moreover, the growth in the test on MDA-MB-231 breast was 97.4%; in the test with RXF 393 renal it was 101%; in the test on SF-268 CNS it was 106%; with SF-295 CNS, 96.2%; with SF-539 CNS, 94.3%; with UACC-257 melanoma, 112%. In addition, the growth with M14 melanoma was 99.5%.
For `CC(=O)c1c(N)c(C#N)cn1-c1ccc(Cl)cc1Cl`, the growth in the test on NCI-H226 lung is 80.6%; in the test with NCI-H322M lung it was 101%; in the test with HOP-62 NSCLC, 94.6%; in the test on NCI-H460 lung, 111%; in the test on HOP-92 NSCLC, 98.6%; in the test with NCI-H522 lung, 82.3%. Moreover, the growth in the test on A549/ATCC NSCLC was 95.8%; with 786-0 renal, 99.2%; in the test on COLO 205 colon, 105%; in the test with DU-145 prostate it was 113%; in the test with K-562 leukemia, 95.1%; in the test on MALME-3M melanoma it was 107%. Moreover, the growth in the test with MDA-MB-231 breast was 99.7%; in the test on RXF 393 renal, 104%; in the test with SF-268 CNS it was 107%; in the test with SF-295 CNS it was 116%; with SF-539 CNS, 99.9%; in the test with UACC-257 melanoma, 106%. Further, the growth in the test with M14 melanoma is 98.9%.
Turning to `CN1CCc2c(sc3ncnc(N/N=C/c4ccc(Cl)cc4Cl)c23)C1`, the growth in the test on NCI-H23 lung is 12.2%; in the test on NCI-H226 lung, -59.8% (active); with HOP-62 NSCLC, 27.1%; in the test on HOP-92 NSCLC, -47.2% (active); in the test with NCI-H522 lung, -34.3% (active); in the test on A549/ATCC NSCLC, 31.4%. Further, the growth in the test on 786-0 renal was -93.9% (active); in the test on COLO 205 colon it was -48% (active); in the test with DU-145 prostate, 36.1%; with K-562 leukemia, -21.5% (active); with MALME-3M melanoma it was -62.4% (active); in the test on RXF 393 renal, -41.8% (active). Besides, the growth with SF-268 CNS is 35.8%; with SF-295 CNS, 32.4%; in the test with SF-539 CNS, -94.6% (active); with UACC-257 melanoma it was -12.3% (active); with M14 melanoma it was -81.4% (active).
Regarding `O=C(/C=C/c1cccc(OCc2ccccc2)c1)c1nc2ccccc2[nH]1`, the growth with NCI-H23 lung is 63.7%; with NCI-H226 lung, 1.49% (active); in the test with HOP-62 NSCLC, 50.5%; in the test with HOP-92 NSCLC, 22.7%; in the test on NCI-H522 lung, 72.8%; in the test with A549/ATCC NSCLC, 39.1%. The growth is -60.7% (active) in the test with 786-0 renal; -31.7% (active) in the test on COLO 205 colon; 55.9% in the test with DU-145 prostate; -8.72% (active) in the test on K-562 leukemia; 90.9% in the test with MALME-3M melanoma; 20.4% in the test on RXF 393 renal. Moreover, the growth with SF-268 CNS was 62.3%; in the test on SF-295 CNS, 69.9%; in the test on SF-539 CNS, -56.5% (active); in the test on UACC-257 melanoma, 70.1%; in the test on M14 melanoma it was 1.55% (active).
Regarding `CCOC(=O)/C=C/c1cccc2c1C(=O)NC(C)(c1cc3cc(Br)ccc3oc1=O)N2` (stereo not drawn), the growth in the test on NCI-H226 lung is 43.3%; in the test on NCI-H322M lung, 88%; with HOP-62 NSCLC, 65.6%; in the test on NCI-H460 lung, 46.1%; in the test on HOP-92 NSCLC, 40.2%; in the test with NCI-H522 lung, 29.1%. Also, the growth in the test with A549/ATCC NSCLC is 40.1%; in the test on 786-0 renal, 59.4%; with COLO 205 colon it was 46.5%; in the test with DU-145 prostate, 49.6%; in the test with K-562 leukemia, 24.1%; in the test with MALME-3M melanoma, 71%. The growth in the test on MDA-MB-231 breast is 56%; with RXF 393 renal, 35.6%; in the test with SF-268 CNS, 49.8%; with SF-295 CNS, 36.7%; in the test with SF-539 CNS, 73.9%; with UACC-257 melanoma, 64.6%. Moreover, the growth in the test on M14 melanoma is 42.4%.
Take `CCOC(=O)C1=C(N)N(c2ccccc2)C2=C(C(=O)CC(C)(C)C2)C1c1ccc(N2CCOCC2)cc1` (stereo not drawn): the growth was 89.8% in the test with NCI-H226 lung; 99.1% in the test with NCI-H322M lung; 102% in the test with HOP-62 NSCLC; 106% with NCI-H460 lung; 87.7% with HOP-92 NSCLC; 89.4% with NCI-H522 lung. Moreover, the growth is 103% with A549/ATCC NSCLC; 87.7% in the test with 786-0 renal; 108% with COLO 205 colon; 111% in the test with DU-145 prostate; 96.9% in the test on K-562 leukemia; 112% in the test on MALME-3M melanoma. Further, the growth with MDA-MB-231 breast is 104%; with RXF 393 renal, 91.2%; in the test with SF-268 CNS it was 97.4%; with SF-295 CNS, 98.9%; in the test on SF-539 CNS, 93%; with UACC-257 melanoma, 109%. In the test on M14 melanoma, the growth was 101%.
